A selection: hits, their analogues and other compounds. The true share with any hit is near 22%.
CYP2C9 inh: blockers of cytochrome P450 2C9 activity – biochemical, luminescence, ADME assay, primary screen | P11712 | actives 20% (n = 96,000) | inhibition, % at 5 µM | CYP2C9 Supersomes, luciferin-H conversion;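 active = blocking of liver enzyme CYP2C9 beyond about 50% at 5 µM, limit read from the data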
Measles CPE: compounds protecting cells from measles virus cytopathic effect, primary screen, measles RdRp inhibitor project, single point, MLSMR library, absorbance; AID 841, 2007; protection (pct of control), % at 4 µM; actives 1.5% (n = 140,000); Measles virus-infected cells, CPE protection; in the data active = protection mostly above about 24%, no sharp cut-off; inactive = mostly below about 26%
CYP2C19 inh: blockers of cytochrome P450 2C19 activity – biochemical, luminescence, ADME assay, primary screen; P33261; CYP2C19 Supersomes, luciferin-H EGE luminescence, 30 min; inhibition, % at 5 µM; actives 21% (n = 96,000);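 active = CYP2C19 inhibition above a set limit at 5 µM in the primary screen, cut at about 50% in these data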
Target sequence (P33261 whole entry, looked up): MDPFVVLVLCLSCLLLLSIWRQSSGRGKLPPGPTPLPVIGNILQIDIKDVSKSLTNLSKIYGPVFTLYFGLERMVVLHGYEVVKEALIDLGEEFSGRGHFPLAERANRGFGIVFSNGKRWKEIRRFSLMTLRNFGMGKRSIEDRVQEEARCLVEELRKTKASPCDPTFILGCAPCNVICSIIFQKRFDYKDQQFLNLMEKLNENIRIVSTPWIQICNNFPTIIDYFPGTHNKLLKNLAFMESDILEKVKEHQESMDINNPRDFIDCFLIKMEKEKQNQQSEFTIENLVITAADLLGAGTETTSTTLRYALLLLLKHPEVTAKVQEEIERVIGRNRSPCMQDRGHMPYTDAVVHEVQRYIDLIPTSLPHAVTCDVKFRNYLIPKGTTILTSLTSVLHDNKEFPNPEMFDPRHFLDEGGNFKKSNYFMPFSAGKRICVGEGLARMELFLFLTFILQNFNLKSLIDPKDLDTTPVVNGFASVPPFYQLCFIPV
CYP2C9 act: human CYP2C9 activators, primary screen, biochemical, luminescence. actives 1.4% (n = 96,000). AID 1024, 2008. recombinant CYP2C9, luciferin-H conversion; stronger effect = higher value; factor 1 = untreated enzyme, 0 = blocked. Cytochrome P450 2C9 (Homo sapiens), P11712. activation factor at 5 µM;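 active = activation factor of 2 or more for CYP2C9 at a 5 µM dose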
CYP2C19 act: human CYP2C19 activators, primary screen, biochemical, luminescence | AID 1025, 2008 | Cytochrome P450 2C19 (Homo sapiens), P33261 | activation factor at 5 µM | 96,000 tested, under 10 active | recombinant CYP2C19, luciferin-H EGE luminescence; stronger effect = higher value; 0 = fully inhibited enzyme, 1 = untreated enzyme;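 active = activation factor of at least 2 at 5 µM in the primary screen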
Large screens that a line does not name were inactive.

CCOC(=O)c1c(N)sc2c(O)c(Br)ccc12	CYP2C9 inh 73
Cc1ccc(C)c(S(=O)(=O)N2CCN(CC(=O)NC(=O)NCc3ccccc3)CC2)c1	CYP2C9 act 2.2
O=C(c1ccco1)N1CCN(c2ccc(S(=O)(=O)N3CCCC3)cc2)CC1	none
Cc1ccsc1C(=O)c1sccc1C	none (no result: CYP2C9 inh, CYP2C19 inh, CYP2C9 act, CYP2C19 act)
COc1cc(/C=C(/C(=O)c2cccs2)c2nc3ccccc3[nH]2)ccc1O	CYP2C9 inh 55
Cc1ccc(/C=N\NC(=O)C2COc3cc4ccccc4cc3O2)o1 (stereo not drawn)	none (no result: CYP2C9 inh, CYP2C19 inh, CYP2C9 act, CYP2C19 act)
COc1ccc(/C=N/NC(=O)CC2N=C(Cc3ccccc3)NNC2=O)cc1OC (stereo not drawn)	Measles CPE 28 (no result: CYP2C9 inh, CYP2C19 inh, CYP2C9 act, CYP2C19 act)
O=C(Nc1ccc2c(c1)OCO2)c1ccncc1	Measles CPE 26, CYP2C19 inh 53
CCS(=O)(=O)n1nc(-c2ccccc2)nc1N	none (no result: CYP2C9 inh, CYP2C19 inh, CYP2C9 act, CYP2C19 act)
COc1ccccc1NC(=O)CSc1nc(C)c2c(c1C#N)CCCC2	none
CC1CCN(C(=S)c2ccc(O)cc2)CC1	none
COc1ccc2c(C)cc(SCC(=O)N3CCOCC3)nc2c1	CYP2C19 inh 68
COC(=O)CSc1nnc(CNS(=O)(=O)c2ccc(Cl)cc2)n1C	Measles CPE 36.7
CN(C)c1ccc(CN(C(=O)c2ccco2)C2CCS(=O)(=O)C2)cc1 (stereo not drawn)	none
COc1ccc(NC(=O)/C(C#N)=C\c2cc(C)n(-c3ccc(Oc4ccc([N+](=O)[O-])cn4)cc3)c2C)cc1	none
O=C(/C=C/c1cccc(Cl)c1)c1nc2ccccc2[nH]1	Measles CPE 58
O=c1c(C(c2nnnn2C2CCCCC2)N2CCCCC2)coc2ccc(Cl)cc12 (stereo not drawn)	CYP2C19 inh 52
CCc1ccc(C(=O)N2CCC(c3nc4ccccc4s3)CC2)cc1	CYP2C9 inh 76
Cc1ccc(NC(=O)Cc2sc(C)nc2-c2ccc(C)cc2)cc1	none (no result: CYP2C9 inh, CYP2C19 inh, CYP2C9 act, CYP2C19 act)
CC1CCN(C2(O)C(=O)Nc3ccc([N+](=O)[O-])cc32)CC1 (stereo not drawn)	CYP2C9 inh 66
O=C(C1CCCCN1S(=O)(=O)c1ccccc1)N1CCN(Cc2ccccc2)CC1 (stereo not drawn)	CYP2C19 inh 62
Cc1cc(-c2ccccc2)nc(N(C)NC(=O)c2ccc(Cl)cc2)c1S(C)(=O)=O	none
c1cnc(SCCOc2ccc3c(c2)CCC3)nc1	none
CCc1cccc(C)c1NC(=O)CSc1nnc(-c2cc3cc(Br)ccc3o2)n1CC	CYP2C9 inh 56
CCCc1cc(=O)[nH]c(Nc2ccc(O)cc2)n1	none
CC1=NC(C(F)(F)F)(C(F)(F)F)C(C#N)=C(C)N1	CYP2C19 inh 69
COc1ccc(-c2cnc3c(c2)CCC3(C#N)C#N)cc1	none (no result: CYP2C9 inh, CYP2C19 inh, CYP2C9 act, CYP2C19 act)
Cc1cc(C)c(OCCOCCN(C)C)c(Br)c1	none (no result: CYP2C9 inh, CYP2C19 inh, CYP2C9 act, CYP2C19 act)
Cc1c(C(=O)NCc2ccc3c(c2)OCO3)oc2ccc(S(=O)(=O)N3CCCCCC3)cc12	CYP2C9 inh 68
COCCn1c(=O)[nH]c2cc(C(=O)OC)ccc2c1=O	none
Cc1ccc(S(=O)(=O)N2CCN(C(=O)Cc3ccc4c(c3)OCCO4)CC2)cc1C	none (no result: CYP2C9 inh, CYP2C19 inh, CYP2C9 act, CYP2C19 act)
COC(=O)C1=C(C(=O)c2ccccc2)C(c2ccc(OC)c(OC)c2)Nc2nnnn21 (stereo not drawn)	none
Clc1ccc(OCc2nnc3n2N=C(c2ccc4c(c2)OCCO4)CS3)c(Cl)c1	CYP2C9 inh 97, CYP2C19 inh 74
O=C(NC1CCCCC1)C(c1ccc2ncccc2c1)N(Cc1cccs1)C(=O)c1cccs1 (stereo not drawn)	CYP2C9 inh 59.3, CYP2C19 inh 60.0
CCOC(=O)C(NC(=O)Nc1cccc(C)n1)(OCC(F)(F)F)C(F)(F)F (stereo not drawn)	none
O=C(NCc1cccs1)C1CCCCC1	CYP2C19 inh 51
CCN(CC)CCN(Cc1cc2cc(C)ccc2[nH]c1=O)C(=S)NCc1ccco1	none (no result: CYP2C9 inh, CYP2C19 inh, CYP2C9 act, CYP2C19 act)
Cc1ccc(NC(=O)COc2ccc3oc4c(c3c2)CCCC4)nc1	CYP2C9 inh 55
CC1=Nc2ccc(C)c3nc(C)cc(c23)N1c1ccc(C)cc1	none (no result: CYP2C9 inh, CYP2C19 inh, CYP2C9 act, CYP2C19 act)
COc1ccc(CCNS(=O)(=O)c2ccccc2)cc1OC	none
Cc1ccc(NC(=O)N2CCc3ccccc32)cc1	none (no result: CYP2C9 inh, CYP2C19 inh, CYP2C9 act, CYP2C19 act)
C=CCSc1nnc(-c2cc(Br)ccc2N)c(=O)[nH]1	CYP2C9 inh 72
Cc1ccc(-c2cc(C(F)F)n3ncc(C(=O)Nc4c(C)nn(Cc5ccccc5Cl)c4C)c3n2)cc1	CYP2C9 inh 89
C=CCSC1=C(C#N)C(c2ccccc2Cl)C(C(=O)c2cccs2)C(O)(C(F)(F)F)N1 (stereo not drawn)	none (no result: CYP2C9 inh, CYP2C19 inh, CYP2C9 act, CYP2C19 act)
CCS(=O)(=O)n1nc(-c2ccccc2)cc1N	CYP2C19 inh 67
Cn1c(SCC(=O)Nc2cccc(Br)c2)nnc1-c1cc2ccccc2o1	none
Cc1ccc(C)c(NC(=O)c2cnn3ccccc23)c1	none
CC/C(=N\NC(=S)Nc1ccc(OC)cc1)c1ccc(OC(F)F)cc1	none (no result: CYP2C9 inh, CYP2C19 inh, CYP2C9 act, CYP2C19 act)
Fc1ccc2c(c1)C(c1ccncc1)=NNC(c1cccnc1)=N2	CYP2C9 inh 54.5, CYP2C19 inh 51.1
CC1CCCC(NC(=S)Nc2ccc(SC(F)F)cc2)C1C (stereo not drawn)	CYP2C19 inh 68
CC(C)NC(=O)/C(=C/c1ccco1)c1ccccc1	none
O=C1CC(c2ccco2)Cc2nc(Nc3ccc(F)cc3)ncc21 (stereo not drawn)	CYP2C9 inh 59.0, CYP2C19 inh 55.9
CS(=O)(=O)Nc1ccc(C(=O)N2CCN(c3ccccc3)CC2)cc1	Measles CPE 42.2
O=C1CCCN1CCC1CCN(C(=S)Nc2ccc(F)cc2)CC1	none
O=[N+]([O-])c1cc2c(c(CSc3nnc(Nc4ccccc4)s3)c1)OCOC2	none
O=C(Nc1cccc2ccccc12)c1ccc(OC(=S)N2CCOCC2)cc1	Measles CPE 109
O=C(NCC1CCCO1)C1CCC(N2C(=O)c3ccccc3C2=O)CC1 (stereo not drawn)	CYP2C9 inh 72, CYP2C19 inh 56
